In PubChem BioAssay (NCATS):
“And” between values parts separate entries of the source, which are not always exact repeats. Identical values can stand only once. Inconclusive results are not listed. The source made the active and inactive calls. Unless noted, the call rests on the fitted dose curve; in most records, active means well fitted curve in the direction sought with a large enough effect; inconclusive means small, poorly fitted or top-dose-only effect, or another doubt; inactive means no such curve, though single readings can be large; an effect the other way counts as inactive or inconclusive.

How the values were obtained:
[1] = target: Glucocorticoid receptor (Homo sapiens) (UniProt P04150); experiment: qHTS assay for small molecule agonists of glucocorticoid receptor signaling (AID 588532; active means well fitted curve in the direction sought with a large enough effect in the signal ratio, with a control signal flat; the % refers to the signal ratio;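 further: 100% = dexamethasone at 0.1 µM and 0% = DMSO only wells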); settings: HeLa MMTV-bla, beta-lactamase ratio, agonist, 18 h; stronger effect = higher value; percent of dexamethasone control, DMSO zero
Glucocorticoid receptor (Homo sapiens), sequence (P04150 whole entry, looked up): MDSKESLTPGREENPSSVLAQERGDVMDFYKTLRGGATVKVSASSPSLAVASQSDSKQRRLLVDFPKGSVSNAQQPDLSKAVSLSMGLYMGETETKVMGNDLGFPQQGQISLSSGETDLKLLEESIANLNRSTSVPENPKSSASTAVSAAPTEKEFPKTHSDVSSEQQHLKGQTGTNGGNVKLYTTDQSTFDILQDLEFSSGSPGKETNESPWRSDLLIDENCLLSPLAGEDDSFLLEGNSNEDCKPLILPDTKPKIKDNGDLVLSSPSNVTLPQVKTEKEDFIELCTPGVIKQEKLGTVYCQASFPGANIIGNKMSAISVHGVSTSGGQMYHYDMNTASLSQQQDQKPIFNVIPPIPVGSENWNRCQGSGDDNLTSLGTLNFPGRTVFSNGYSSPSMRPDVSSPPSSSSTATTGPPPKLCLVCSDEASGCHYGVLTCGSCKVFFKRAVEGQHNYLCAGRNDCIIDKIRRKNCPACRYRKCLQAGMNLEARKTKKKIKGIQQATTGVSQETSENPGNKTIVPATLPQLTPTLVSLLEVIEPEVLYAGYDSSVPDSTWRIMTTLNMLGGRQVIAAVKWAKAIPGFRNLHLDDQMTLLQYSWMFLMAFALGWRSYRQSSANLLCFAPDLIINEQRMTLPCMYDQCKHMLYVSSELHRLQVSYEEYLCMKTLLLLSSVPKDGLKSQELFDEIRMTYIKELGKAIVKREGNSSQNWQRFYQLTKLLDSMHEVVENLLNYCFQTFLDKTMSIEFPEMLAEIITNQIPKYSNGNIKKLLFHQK
How it was run: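 Agonist-mode qHTS: GRE-driven beta-lactamase in HeLa cells exposed 18 h to titrated compounds (up to 92 uM), then CCF4 ratio read after 2 h at RT; Hill-fitted EC50, efficacy relative to 0.1 uM dexamethasone.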

[2] = target: Peroxisome proliferator-activated receptor gamma (Homo sapiens) (UniProt P37231); experiment: qHTS assay for small molecule antagonists of peroxisome proliferator-activated receptor gamma signaling (AID 588537; active means well fitted inhibition curve with a large enough effect in the signal ratio, with a control signal flat, not every such curve was filed as active; the % refers to the signal ratio;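 further: reporter cells co-stimulated with 50 nM rosiglitazone agonist during compound treatment; % of control where 0% means no effect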); settings: HEK293 PPARg-UAS-bla, beta-lactamase ratio, antagonist mode; series mostly up to 76.8 µM
Peroxisome proliferator-activated receptor gamma (Homo sapiens), sequence (P37231 whole entry, looked up): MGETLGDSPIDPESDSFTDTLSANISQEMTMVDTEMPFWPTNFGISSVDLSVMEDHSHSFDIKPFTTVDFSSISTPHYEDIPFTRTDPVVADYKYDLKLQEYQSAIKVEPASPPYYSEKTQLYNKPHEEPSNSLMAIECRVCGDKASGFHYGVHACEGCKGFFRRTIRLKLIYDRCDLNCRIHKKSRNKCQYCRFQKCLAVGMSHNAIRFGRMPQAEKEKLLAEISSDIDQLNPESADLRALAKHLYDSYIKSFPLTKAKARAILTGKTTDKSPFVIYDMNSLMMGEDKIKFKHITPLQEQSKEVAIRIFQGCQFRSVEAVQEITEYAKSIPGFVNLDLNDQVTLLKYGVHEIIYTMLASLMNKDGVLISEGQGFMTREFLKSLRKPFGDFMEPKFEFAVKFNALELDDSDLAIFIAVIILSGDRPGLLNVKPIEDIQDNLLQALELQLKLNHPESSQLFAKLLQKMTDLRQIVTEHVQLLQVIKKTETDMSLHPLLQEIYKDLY
How it was run: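 Antagonist-mode β-lactamase reporter screen run as a titration series. HEK293 PPARγ-UAS-bla cells are stimulated with rosiglitazone (50 nM final) for 16 h, then CCF4 is read at 460/530 nm. Data are scaled between DMSO and rosiglitazone and fitted to the Hill equation.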

[3] = target: Vitamin D3 receptor (Homo sapiens) (UniProt P11473); experiment: qHTS assay for small molecule antagonists of vitamin D receptor signaling (AID 588541; calls by dose curve;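 further: receptor activated by calcitriol during compound treatment; on the % scale 0 is the no-effect control and ±100 the full control effect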); settings: HEK293T VDR-UAS-bla, beta-lactamase ratio, antagonist mode; series mostly up to 76.7 µM
Vitamin D3 receptor (Homo sapiens), sequence (P11473 whole entry, looked up): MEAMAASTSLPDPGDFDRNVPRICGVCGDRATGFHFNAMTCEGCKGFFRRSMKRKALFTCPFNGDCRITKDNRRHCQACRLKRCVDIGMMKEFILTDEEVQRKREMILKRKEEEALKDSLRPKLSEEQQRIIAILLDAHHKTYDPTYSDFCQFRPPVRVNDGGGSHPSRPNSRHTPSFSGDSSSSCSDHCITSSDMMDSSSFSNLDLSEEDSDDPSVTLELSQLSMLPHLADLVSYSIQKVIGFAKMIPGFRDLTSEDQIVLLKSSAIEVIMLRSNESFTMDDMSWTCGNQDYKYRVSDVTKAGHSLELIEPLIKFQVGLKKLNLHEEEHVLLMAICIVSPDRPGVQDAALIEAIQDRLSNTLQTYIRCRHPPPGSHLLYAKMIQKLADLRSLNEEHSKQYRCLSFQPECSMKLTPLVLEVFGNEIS
How it was run: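 Antagonist-mode beta-lactamase reporter assay: HEK293T VDR-UAS-bla cells were exposed to titrated compound alongside 1-alpha,25-dihydroxyvitamin D3 at 3 nM final for 16 h. Values were normalized to the 50 nM agonist control and DMSO basal, with IC50 and efficacy from Hill equation fits.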

[4] = target: Vitamin D3 receptor (Homo sapiens) (UniProt P11473); experiment: qHTS assay for small molecule agonists of vitamin D receptor signaling (AID 588543; calls by dose curve;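 further: 0% = DMSO basal and 100% = reference agonist control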); settings: HEK293T VDR-UAS-bla, beta-lactamase ratio, 16 h; series mostly up to 76.8 µM
How it was run: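 β-lactamase reporter, VDR-UAS-bla HEK293T, agonist mode. Cells plated 5 h at 37 °C, compound titration 16 h at 37 °C, CCF4 dye 2 h RT, ratio 460/530 nm. Hill fit → EC50, efficacy vs 50 nM 1α,25-(OH)2D3.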

[5] = qHTS assay for small molecule agonists of retinoid X receptor alpha signaling (AID 588544; calls by dose curve;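 on activation: 0% = DMSO basal wells and 100% = reference agonist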); settings: HEK293T RXRa-UAS-bla, beta-lactamase reporter, 18 h; 530 nm emission
[6] = target: Retinoic acid receptor RXR-alpha (Homo sapiens) (UniProt P19793); experiment: as above; settings: HEK293T RXRa-UAS-bla, beta-lactamase reporter, 18 h; series mostly up to 76.7 µM
Retinoic acid receptor RXR-alpha (Homo sapiens), sequence (P19793 whole entry, looked up): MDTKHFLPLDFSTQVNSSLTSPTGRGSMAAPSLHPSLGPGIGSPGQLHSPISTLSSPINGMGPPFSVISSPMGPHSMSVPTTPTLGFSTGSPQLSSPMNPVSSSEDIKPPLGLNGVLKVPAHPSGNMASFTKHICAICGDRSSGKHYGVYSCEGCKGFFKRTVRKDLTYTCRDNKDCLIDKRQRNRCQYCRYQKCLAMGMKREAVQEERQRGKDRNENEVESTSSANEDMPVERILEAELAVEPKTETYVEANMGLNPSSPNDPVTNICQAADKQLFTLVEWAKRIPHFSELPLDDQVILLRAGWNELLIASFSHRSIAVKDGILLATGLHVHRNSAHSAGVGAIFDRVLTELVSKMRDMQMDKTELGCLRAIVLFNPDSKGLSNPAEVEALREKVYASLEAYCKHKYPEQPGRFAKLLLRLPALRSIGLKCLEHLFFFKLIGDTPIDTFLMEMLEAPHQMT

[7] = target: Thyroid hormone receptor beta (Homo sapiens) (UniProt P10828); experiment: qHTS assay for small molecule agonists of thyroid hormone receptor beta signaling (AID 588545; calls by dose curve;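 further: 0% = DMSO only and 100% = 10 nM T3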); settings: TR-UAS-bla GripTite HEK 293, beta-lactamase ratio, agonist mode, 18 h; series mostly up to 76.7 µM
Thyroid hormone receptor beta (Homo sapiens), sequence (P10828 whole entry, looked up): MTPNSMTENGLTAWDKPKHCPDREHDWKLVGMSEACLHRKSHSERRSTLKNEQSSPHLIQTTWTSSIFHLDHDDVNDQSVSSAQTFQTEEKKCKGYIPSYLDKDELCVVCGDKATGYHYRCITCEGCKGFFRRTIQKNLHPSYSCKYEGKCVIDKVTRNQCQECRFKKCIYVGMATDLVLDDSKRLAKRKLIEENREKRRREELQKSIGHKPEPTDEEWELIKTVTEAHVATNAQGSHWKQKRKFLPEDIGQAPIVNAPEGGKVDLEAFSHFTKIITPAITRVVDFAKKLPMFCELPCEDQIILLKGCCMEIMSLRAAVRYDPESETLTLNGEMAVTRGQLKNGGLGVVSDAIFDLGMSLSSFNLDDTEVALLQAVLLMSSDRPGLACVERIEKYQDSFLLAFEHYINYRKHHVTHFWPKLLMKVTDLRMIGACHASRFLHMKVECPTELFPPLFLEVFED
How it was run: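 Efficacy and EC50 values derive from Hill fits of qHTS titration data, normalized to 10 nM T3 and DMSO-only wells. HEK 293 reporter cells were stimulated for 18 hrs at 37 C, with beta-lactamase activity measured by CCF4 fluorescence.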

[8] = qHTS assay for small molecule antagonists of retinoid X receptor alpha signaling (AID 588546; active means well fitted inhibition curve with a large enough effect in the signal ratio, with a control signal flat, not every such curve was filed as active; the % refers to the signal ratio;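 further: cells stimulated with 9-cis-retinoic acid as agonist; on the % scale 0 is the no-effect control and ±100 the full control effect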); settings: HEK293T RXRa-UAS-bla, beta-lactamase ratio, antagonist mode; measured here: W530 green channel, cytotoxicity proxy
How it was run: (§1)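 Beta-lactamase reporter inhibition, read as CCF4 fluorescence ratio (ex 405, em 460/530 nm) after 2 h at RT. HEK293T UAS-bla cells, 2500/well, were stimulated with 9-cis-RA at 500 or 100 nM final alongside test compound for 18 h at 37 C.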

[9] = target: Retinoic acid receptor RXR-alpha (Homo sapiens) (UniProt P19793); experiment: as above; settings: HEK293T RXRa-UAS-bla, beta-lactamase ratio, antagonist mode
How it was run: as §1

[10] = qHTS assay for small molecule activators of the p53 signaling pathway (AID 651743; active means well fitted activation curve with a large enough effect in the signal ratio, not every such curve was filed as active; the % refers to the signal ratio; further: % of control where 0% means no effect); settings: HCT-116 p53RE-bla, beta-lactamase FRET ratio, 16 h; activation: stronger effect = higher value
How it was run: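 After 16 hours compound treatment at 37 C, HCT-116 cells stably expressing p53RE-driven beta-lactamase were loaded with LiveBLAzer B/G FRET substrate for 2 hours at room temperature. Fluorescence intensity served as the p53 activation read-out.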

[11] = qHTS assay for environmental chemicals that activate the Aryl hydrocarbon Receptor (AhR) signaling pathway (AID 651777); settings: 1A2-DRE human hepatoma cells, luciferase, 24 h; activation: stronger effect = higher value; further: % of control where 0% means no effect; nearly all actives have a fitted effect of over 15% in size
How it was run: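 Human hepatoma 1A2-DRE cells, stably carrying a dioxin response element and CYP1A2 promoter driving luciferase, were exposed to compounds for 24 hr at 37 C and 5% CO2. Luciferase signal was then read after 30 min One-Glo at room temperature.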

[12] = qHTS assay for small molecule agonists of the antioxidant response element (ARE) signaling pathway measured by Nrf2-dependant transcriptional activity (AID 720636; active means well fitted curve in the direction sought with a large enough effect in the repeat runs; an effect the other way counts as inactive or inconclusive; further: % of control where 0% means no effect); settings: ARE-luc HepG2, Nrf2 luciferase reporter, 16 h; series mostly up to 92.4 µM
How it was run: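 ARE-luc HepG2 cells carrying an Nrf2-responsive luciferase reporter were plated in medium with 1% dialyzed FBS, left 6 hr at 37 C to attach, then exposed to compound for 16 hr. Luciferase luminescence was read after ONE-Glo addition.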

[13] = qHTS assay for small molecule agonists of the antioxidant response element (ARE) signaling pathway measured by Nrf2-dependant transcriptional activity - cell viability counter screen (AID 720653; active means well fitted curve in the direction sought with a large enough effect in the repeat runs; an effect the other way counts as inactive or inconclusive; further: on the % scale 0 is the no-effect control and ±100 the full control effect); settings: ARE-bla HepG2 viability, CellTiter-Glo ATP luminescence, 16 h; max response: stronger effect = lower value
How it was run: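 Cytotoxicity counter screen: intracellular ATP quantified by CellTiter-Glo luminescence in the same ARE-bla HepG2 plates, after 16 h compound exposure and a 2 h beta-lactamase substrate step.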

[14] = qHTS assay for cell viability of HEK293 cells (AID 743288); settings: ATP luminescence (CellTiter-Glo), 18 h; max response: stronger effect = lower value; further: on the % scale 0 is the no-effect control and ±100 the full control effect; nearly all actives have a fitted effect of over 50% in size
How it was run: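 ATP luminescence (CellTiter-Glo) reports metabolically competent cell number after parental HEK293 cells, 2,000/well, were treated with DMSO-dissolved compounds for 18 h at 37 C; reagent incubation 30 min, room temperature.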

[15] = target: Nuclear receptor subfamily 1 group I member 2 (Rattus norvegicus) (UniProt Q9R1A7); experiment: qHTS assay for small molecule activators of the rat pregnane X receptor (rPXR) signaling pathway (AID 651751; call rule not given here; further: 0% is about no effect); settings: rPXR reporter cells, luciferase (One-Glo), 24 h
Nuclear receptor subfamily 1 group I member 2 (Rattus norvegicus), sequence (Q9R1A7 whole entry, looked up): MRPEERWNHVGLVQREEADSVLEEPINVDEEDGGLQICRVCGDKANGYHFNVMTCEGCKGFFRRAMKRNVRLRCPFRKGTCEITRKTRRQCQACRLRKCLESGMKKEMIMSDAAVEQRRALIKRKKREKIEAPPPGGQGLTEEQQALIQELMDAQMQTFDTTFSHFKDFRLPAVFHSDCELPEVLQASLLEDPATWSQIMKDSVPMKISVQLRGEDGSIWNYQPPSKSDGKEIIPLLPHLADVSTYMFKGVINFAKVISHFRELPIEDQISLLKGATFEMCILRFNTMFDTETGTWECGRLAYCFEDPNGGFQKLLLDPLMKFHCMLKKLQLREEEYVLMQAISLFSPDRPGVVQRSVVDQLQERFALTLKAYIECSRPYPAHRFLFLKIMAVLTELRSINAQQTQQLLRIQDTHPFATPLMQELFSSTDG

[16] = qHTS assay for small molecule activators of the human pregnane X receptor (PXR) signaling pathway (AID 720659; call rule not given here; further: 0% is about no effect); settings: DPX-2 HepG2 CYP3A4-luciferase, 24 h; series mostly up to 92.3 µM
[17] = qHTS assay for small molecule antagonists of peroxisome proliferator-activated receptor delta signaling (AID 588535); settings: HEK293T PPARd-UAS-bla, beta-lactamase FRET ratio, 18 h; 460 nm channel;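 further: cells co-treated with a PPAR-delta agonist as stimulator during compound exposure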
How it was run: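 Titrations were run on PPAR-delta-UAS-bla HEK293T cells in charcoal/dextran-stripped serum, incubated 18 h at 37 C. CCF4 fluorescence (460/530 nm) after 2 h RT; Hill equation yields IC50 and maximal response.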

[18] = target: Peroxisome proliferator-activated receptor gamma (Homo sapiens) (UniProt P37231); experiment: qHTS assay for small molecule agonists of peroxisome proliferator-activated receptor gamma signaling (AID 588536; active means well fitted curve in the direction sought with a large enough effect in the signal ratio, with a control signal flat, not every such curve was filed as active; the % refers to the signal ratio;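 further: 0% = DMSO basal wells and 100% = rosiglitazone at 2 µM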); settings: HEK293 PPARg-UAS-bla, beta-lactamase ratio, 16 h, percent of rosiglitazone response, DMSO as zero; series mostly up to 76.7 µM
How it was run: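 This is an agonist-mode beta-lactamase reporter assay in HEK293 PPAR-gamma-UAS-bla cells with 1% charcoal/dextran FBS. Compound titrations ran 16 h at 37 C before CCF4 detection. EC50 and efficacy are Hill fits scaled to 2 uM rosiglitazone (100%) and DMSO basal.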

[19] = target: Peroxisome proliferator-activated receptor alpha (Homo sapiens) (UniProt Q07869); experiment: qHTS assay for small molecule agonists of the peroxisome proliferator-activated receptor alpha (PPARalpha) signaling pathway (AID 651778); settings: PathHunter PPARalpha complementation, chemiluminescence, 6 h; max response: stronger effect = higher value; further: % of control where 0% means no effect
Peroxisome proliferator-activated receptor alpha (Homo sapiens), sequence (Q07869 whole entry, looked up): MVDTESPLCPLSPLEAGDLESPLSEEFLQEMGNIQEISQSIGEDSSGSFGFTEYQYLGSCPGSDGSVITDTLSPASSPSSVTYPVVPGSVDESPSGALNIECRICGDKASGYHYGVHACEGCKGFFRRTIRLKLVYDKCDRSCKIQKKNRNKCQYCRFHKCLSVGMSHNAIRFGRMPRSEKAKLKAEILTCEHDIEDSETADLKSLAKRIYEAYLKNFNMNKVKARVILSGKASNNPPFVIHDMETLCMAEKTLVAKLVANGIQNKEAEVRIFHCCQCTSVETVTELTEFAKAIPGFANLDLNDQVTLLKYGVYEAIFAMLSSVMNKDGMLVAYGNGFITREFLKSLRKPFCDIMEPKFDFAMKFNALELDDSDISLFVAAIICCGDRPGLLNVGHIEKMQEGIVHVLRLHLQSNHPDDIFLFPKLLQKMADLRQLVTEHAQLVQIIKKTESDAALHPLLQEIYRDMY
How it was run: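 Chemiluminescence from complemented enzyme reported PPARalpha activation in cells after 6 hr of compound treatment at 37 C. The detection reagent was incubated for 60 min at room temperature, and compounds were scored as agonists.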

[20] = qHTS assay for cell viability of the p53RE-bla HCT-116 cell line (AID 743292); settings: p53RE-bla HCT-116 viability, ATP luminescence, 16 h; series mostly up to 95 µM; further: on the % scale 0 is the no-effect control and ±100 the full control effect; nearly all actives have a fitted effect of over 55% in size
How it was run: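 CellSensor p53RE-bla HCT-116 cells, 4,000/well, preincubated 5 h at 37 C, then exposed to compounds in DMSO for 16 h at 37 C. Viability read as CellTiter-Glo luminescence (intracellular ATP) after 30 min at room temperature.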

Structure (SMILES)	activation [1]	Potency [2]	Potency [3]	outcome [4]	max response [5]	Potency [6]	Potency [7]	max response [8]	max response [9]	activation [10]	activation [11]	Potency [12]	max response [13]	max response [14]	max response [15]	outcome [16]	max response [17]	outcome [18]	max response [19]	Potency [20]
COC(=O)c1ccc(CNS(C)(=O)=O)cc1S(=O)(=O)NC(=O)Nc1nc(OC)cc(OC)n1	-4.55% (inactive)	inactive	inactive	inactive	10.6%	inactive	inactive	-12.9%	13.2% (inactive)	-5.96% (inactive)	-2.23% (inactive)	inactive	12.1% (inactive)	10.3% (inactive)	-5.5% (inactive)	inactive	–	–	–	–
CCCCC(CC)COC(C)=O (stereo not drawn)	-0.969% (inactive)	inactive	inactive	–	-20.2%	inactive	inactive	-1.25%	-2.2% (inactive)	–	-1.93% (inactive)	inactive	3.74% (inactive)	-7.43% (inactive)	-1.91% (inactive)	inactive	8.6%	inactive	-0.237% (inactive)	inactive
COC(=O)CSc1cc(N=c2sc(=O)n3n2CCCC3)c(F)cc1Cl	–	inactive	inactive	inactive	–	–	inactive	–	–	–	-2.58% (inactive)	inactive	8.69% (inactive)	4.83% (inactive)	–	–	–	inactive	0.865% (inactive)	–
O=C(c1ccccc1)c1ccc(O)c(O)c1O	-16.3% (inactive)	–	inactive	inactive	27%	inactive	inactive	-6.52%	-13.1% (inactive)	-1.01% (inactive)	3.3% (inactive)	inactive	-9.24% (inactive)	-12.1% (inactive)	-0.206% (inactive)	inactive	45.6%	–	–	inactive
C=CC(=O)OCCOc1ccccc1	-7.33% (inactive)	inactive	–	inactive	–	–	inactive	-0.297%	-20.4% (inactive)	0.464% (inactive)	-0.084% (inactive)	–	-16.9% (inactive)	-15.9% (inactive)	2.62% (inactive)	inactive	-44.3%	inactive	-0.522% (inactive)	inactive
CCCC/C=C\CCCCCCCCCC=O	–	–	inactive	inactive	–	–	inactive	-13.9%	6.53% (inactive)	0.222% (inactive)	1.27% (inactive)	inactive	-12.8% (inactive)	3.95% (inactive)	4.56% (inactive)	inactive	-21.9%	inactive	7.85% (inactive)	inactive
CCCCCCCC/C=C\CCCCCCCC(=O)OC	-1.79% (inactive)	inactive	inactive	inactive	-13.4%	inactive	inactive	-9.12%	-0.729% (inactive)	1.64% (inactive)	-0.866% (inactive)	inactive	-4.89% (inactive)	-6.3% (inactive)	0.29% (inactive)	inactive	-11.5%	inactive	4.75% (inactive)	inactive
CC(C)Nc1nc(N)nc(Cl)n1	-6.58% (inactive) and -7.33% (inactive)	inactive	inactive	inactive	2.38% and -17.2%	inactive	inactive	-2.6% and -6.07%	-9.99% (inactive) and -17.3% (inactive)	–	1.51% (inactive) and -1.55% (inactive)	inactive	-6.9% (inactive) and -10.3% (inactive)	-6.34% (inactive) and -4.35% (inactive)	4.66% (inactive) and -2.32% (inactive)	inactive	2.88% and -10.4%	inactive	-0.394% (inactive) and -2.37% (inactive)	inactive
COCCOCCOCCO	2.13% (inactive)	–	–	inactive	-11.8%	inactive	–	-2.04%	3.15% (inactive)	13.1% (inactive)	-0.0316% (inactive)	inactive	-1.82% (inactive)	-7% (inactive)	1.8% (inactive)	inactive	7.14%	–	0.508% (inactive)	inactive
CC1=CC(=O)CC(C)(C)C1	-9.62% (inactive)	inactive	inactive	inactive	-20.2%	inactive	inactive	-3.41%	-18.4% (inactive)	–	0.188% (inactive)	inactive	-10.2% (inactive)	-2.87% (inactive)	1.52% (inactive)	inactive	13.3%	–	0.525% (inactive)	inactive
CCCCCCCCCCCCCCC	-6.59% (inactive)	–	inactive	inactive	–	–	inactive	-8.06%	-6.6% (inactive)	–	–	inactive	10.3% (inactive)	-6.32% (inactive)	-4.43% (inactive)	inactive	-0.185%	–	-1.61% (inactive)	inactive
CCOC(=O)C(C)Oc1ccc(Oc2nc3ccc(Cl)cc3o2)cc1 (stereo not drawn)	19.6% (inactive)	inactive	–	inactive	11.3%	inactive	–	–	–	-9.4% (inactive)	0.871% (inactive)	–	6.64% (inactive)	2.68% (inactive)	-9.57% (inactive)	inactive	-2.48%	–	26% (inactive)	–
CCCCCCCCCCCCc1ccccc1	–	–	–	inactive	-7.45%	inactive	–	-16.5%	–	-0.535% (inactive)	0.463% (inactive)	inactive	-12.7% (inactive)	2.81% (inactive)	0.082% (inactive)	inactive	-16.9%	inactive	-0.756% (inactive)	inactive
